According to the OligoGym collection:

These sequences were tested against TNPO2 (assay: pooled miR-30 sensor sort-seq; sequence = guide strand). Conditions: shRNA.
Further: reference of the scale not given here.

Row | Sequence | sensor-assay potency score (higher = more potent)
1 | TTGACACCGATCATCATGCAGA | -0.349
2 | TTGAAGAACTGCAGGAACTTGG | -0.371
3 | TTTGAGCAGCTGCAGGACCTGC | -1.11
4 | TTTGAGTTTATCCTGCACGATG | -1.1
5 | AATGTTGTTGAGACACTCCTGT | 0.856
6 | TCATCTTCTGACTTGAGTCTGG | 0.0435
7 | TTGTTCTTGAGGATGAGGCCAC | -0.289
8 | TGAGTCTTTGAGCAGCTGCAGG | -1.5
9 | TTCTCTAGAATTGCTGACCCAG | -0.678
10 | TTGTCTTCGTCCTTGAGCTCAT | 0.165

These sequences were tested against TOMM40L in the same assay as above. Conditions: shRNA.

Row | Sequence | sensor-assay potency score (higher = more potent)
11 | TATACCATAGAACACATCCACC | -1.17
12 | TCTGATAGTCTGTCATACCAGA | -0.753
13 | TTATACCATAGAACACATCCAC | -0.126
14 | TAAGAGGTAAAGAAGCTCCTTC | 0.51
15 | TTTGGAACCTCTGATAGTCTGT | 0.397
16 | TACCAAATCCAGCACATCCAGG | -1.16
17 | TGTGGTAGTAACTTGCATGGGC | 1.17
18 | TTTCTCTAATGTTCAGACCTGG | -0.359
19 | TAGACGGTGCAGCTCATCGAAG | -1.14
20 | TACATCTTTGCATAGACGGTGC | 0.000587
21 | TTACTATCCACCAAGCCTCTAA | -0.326
22 | TAGTCTGTCATACCAGAGCATG | -1.7

These sequences were tested against TOP1MT in the same assay as above. Conditions: shRNA.

Row | Sequence | sensor-assay potency score (higher = more potent)
23 | TTTTTCTTGGTGACCATCTAAA | -1.15
24 | TATTCATGATCTAACATCCTCC | 0.13
25 | TTTGCCTGGATCTTCGTCTGGA | 0.141
26 | TTGTCCACAAAGTATCTGTGGA | 0.0397
27 | TTTTGCTGTAGATCTTCTCCAC | 0.12
28 | TTGTAGGTCCGGAACACCTTGG | -0.571
29 | TTGTTGTGTATTCATGATCTAA | -0.885
30 | TTCTTCTCCAGGACACTCCTGG | 0.134
31 | TCATTGAAGAAGTTCTTCCGGA | 0.332
32 | TTCTGAACGCTCTCGGTCCAAG | -1.34
33 | TGTAGGATAAGATCTTAGCTGC | 0.167
34 | TTGTTCTCCTCCTTGTCCGTGG | -0.327

Each sequence was assayed against TP53I13 in the same assay as above. Conditions: shRNA.

Row | Sequence | sensor-assay potency score (higher = more potent)
35 | TTGGTGACACCTGCGGAGGCAG | -1.23
36 | TTGAACAGACACAGCCCCCTGG | 0.146
37 | TAGAGGAAGGTGACATCCTCAG | -0.655
38 | TCGGAAGTTTCTGTGCAGCCGT | -0.684
39 | TTGGCCTTCAAGCTCCCTGGGG | -0.75
